Data published in PubChem BioAssay (NCATS).
Inconclusive results are not listed. Entries that show only a call come without a potency. Calls of active or inactive are those of the source. The call rests on the fitted dose curve; in most records, active means well fitted curve in the direction sought with a large enough effect; inconclusive means small, poorly fitted or top-dose-only effect, or another doubt; inactive means no such curve, though single readings can be large; an effect the other way counts as inactive or inconclusive.

Tests used:
[1] = qHTS of pediatric cancer cell lines to identify multiple opportunities for drug repurposing: Primary screen for LAN-5 cells (AID 1347100); further: potency means the concentration at half of the fitted maximal effect
How it was run: (§1)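 Viability after 48 h compound treatment at 37C, 500-1,000 cells/well, read as ATP luminescence with CellTiter-Glo. Primary screens used 11-point (MIPE, 0.78 nM-46 µM) or 8-point (NPC, 0.59 nM-46 µM) final concentrations; follow-up screens used 11-point dilutions.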

[2] = qHTS of pediatric cancer cell lines to identify multiple opportunities for drug repurposing: Primary screen for BT-12 cells (AID 1347101); further: nearly all actives have a fitted effect of over 25% in size; further: potency means the concentration at half of the fitted maximal effect
How it was run: (§2)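 Cells (500-1,000/well) rested 5 h, then received compounds for 48 h; metabolically active cells were measured by CellTiter-Glo luminescence. Final concentrations spanned up to 46 µM (MIPE, 11-point) or 0.59 nM-46 µM (NPC, 8-point) in primary screens, 11-point in follow-ups.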

[3] = qHTS of pediatric cancer cell lines to identify multiple opportunities for drug repurposing: Primary screen for Rh18 cells (AID 1347102); further: nearly all actives have a fitted effect of over 65% in size
How it was run: as §1

[4] = qHTS of pediatric cancer cell lines to identify multiple opportunities for drug repurposing: Primary screen for OHS-50 cells (AID 1347103); further: nearly all actives have a fitted effect of over 40% in size; further: potency means the concentration at half of the fitted maximal effect
How it was run: as §2

[5] = qHTS of pediatric cancer cell lines to identify multiple opportunities for drug repurposing: Primary screen for RD cells (AID 1347104); further: nearly all actives have a fitted effect of over 55% in size; further: potency means the concentration at half of the fitted maximal effect
How it was run: (§3)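 Plated cells (500-1,000 per well, growth media) were allowed to settle for 5 hours, treated with compound dilutions for 48 hours, then lysed with CellTiter-Glo for 15 min at room temperature before luminescence reading.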

[6] = qHTS of pediatric cancer cell lines to identify multiple opportunities for drug repurposing: Primary screen for MG 63 (6-TG R) cells (AID 1347105); further: nearly all actives have a fitted effect of over 50% in size; further: potency means the concentration at half of the fitted maximal effect
How it was run: as §3

[7] = qHTS of pediatric cancer cell lines to identify multiple opportunities for drug repurposing: Primary screen for control Hh wild type fibroblast cells (AID 1347106);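 further: series mostly up to about 46 µM; a drop in luminescence marks cytotoxicity and a rise apparent proliferation; nearly all actives have a fitted effect of over 55% in size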
How it was run: as §1

[8] = qHTS of pediatric cancer cell lines to identify multiple opportunities for drug repurposing: Primary screen for Rh30 cells (AID 1347107); further: series mostly up to about 46 µM; nearly all actives have a fitted effect of over 75% in size
How it was run: as §1

[9] = qHTS of pediatric cancer cell lines to identify multiple opportunities for drug repurposing: Primary screen for Rh41 cells (AID 1347108);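 further: series mostly up to about 46 µM; luminescence drop marks cytotoxic hits; nearly all actives have a fitted effect of over 70% in size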
How it was run: as §3

[10] = qHTS of pediatric cancer cell lines to identify multiple opportunities for drug repurposing: Primary screen for NB1643 cells (AID 1347099); further: nearly all actives have a fitted effect of over 50% in size; further: potency means the concentration at half of the fitted maximal effect
How it was run: as §3

**Q.** With `CC(=O)Nc1ccc(OCC(O)CNC(C)C)cc1` (stereo not drawn) as the compound, how does the Potency [1] read?
**A.** The Potency was “inactive”.

**Q.** What about the Potency [2] of the same compound?
**A.** The Potency was “inactive”.

**Q.** And the Potency [3]?
**A.** Its Potency is “inactive”.

**Q.** What about the Potency [4] of the same compound?
**A.** Its Potency is “inactive”.

**Q.** What about the Potency [5] of the same compound?
**A.** Its Potency is “inactive”.

**Q.** What about the Potency [6] of the same compound?
**A.** The Potency was “inactive”.

**Q.** And the Potency [7]?
**A.** Its Potency is “inactive”.

**Q.** What about the Potency [8] of the same compound?
**A.** Its Potency is “inactive”.

**Q.** For `CC(=O)OC[C@H]1O[C@@H](n2ncc(=O)[nH]c2=O)[C@H](OC(C)=O)[C@@H]1OC(C)=O`, which Potency [3] is on record?
**A.** The Potency was “inactive”.

**Q.** What about the Potency [6] of the same compound?
**A.** Its Potency is “inactive”.

**Q.** What about the Potency [7] of the same compound?
**A.** Its Potency is “inactive”.

**Q.** What about the Potency [8] of the same compound?
**A.** The Potency was “inactive”.

**Q.** And the Potency [9]?
**A.** The Potency was “inactive”.

**Q.** Which Potency [6] does the source give for `O=C(N/N=C/c1ccc([N+](=O)[O-])o1)c1ccc(O)cc1` here?
**A.** Its Potency is “inactive”.

**Q.** And the Potency [7]?
**A.** The Potency was “inactive”.

**Q.** What about the Potency [8] of the same compound?
**A.** Its Potency is “inactive”.

**Q.** Which Potency [4] does the source give for `CCCCCCCCNC(C)C(O)c1ccc(SC(C)C)cc1` (stereo not drawn) here?
**A.** The Potency was 21.9 µM (active).

**Q.** What about the Potency [6] of the same compound?
**A.** The Potency was 26.6 µM (active).

**Q.** And the Potency [7]?
**A.** Its Potency is “inactive”.

**Q.** Which results are given for `CN1CCN(CCC(=O)N2c3ccccc3Sc3ccc(C(F)(F)F)cc32)CC1`?
**A.** Potency [1]: 26.6 µM (active); Potency [4]: 17.4 µM (active); Potency [5]: 23.7 µM (active); Potency [8]: inactive

**Q.** With `C/C=C/C=N/NC(=O)c1ccncc1` as the compound, how does the Potency [1] read?
**A.** The Potency was “inactive”.

**Q.** What about the Potency [2] of the same compound?
**A.** The Potency was “inactive”.

**Q.** What about the Potency [4] of the same compound?
**A.** The Potency was “inactive”.

**Q.** And the Potency [5]?
**A.** The Potency was “inactive”.

**Q.** And the Potency [6]?
**A.** The Potency was “inactive”.

**Q.** And the Potency [7]?
**A.** The Potency was “inactive”.

**Q.** What about the Potency [8] of the same compound?
**A.** Its Potency is “inactive”.

**Q.** And the Potency [9]?
**A.** The Potency was “inactive”.

**Q.** Which Potency [10] does the source give for `CCc1nn(CCCN2CCN(c3cccc(Cl)c3)CC2)c(=O)n1CCOc1ccccc1` here?
**A.** Its Potency is “inactive”.

**Q.** What about the Potency [3] of the same compound?
**A.** The Potency was “inactive”.

**Q.** What about the Potency [4] of the same compound?
**A.** The Potency was 24.6 µM (active).

**Q.** And the Potency [5]?
**A.** The Potency was “inactive”.

**Q.** And the Potency [6]?
**A.** Its Potency is “inactive”.

**Q.** What about the Potency [7] of the same compound?
**A.** Its Potency is “inactive”.

**Q.** What about the Potency [8] of the same compound?
**A.** Its Potency is “inactive”.

**Q.** Which results are given for `CN1CCN(C2=Nc3cc(F)ccc3Cc3ccccc32)CC1`?
**A.** Potency [1]: inactive; Potency [7]: inactive; Potency [8]: inactive; Potency [9]: inactive

**Q.** What does the source list for `O=C(Nc1ncc([N+](=O)[O-])s1)c1cccs1`?
**A.** Potency [10]: 23.7 µM (active); Potency [2]: 12.3 µM (active); Potency [4]: 30.9 µM (active); Potency [7]: inactive

**Q.** Which results are given for `CC(C)=CCOc1ccc(/C=C/C(=O)c2ccc(OCC=C(C)C)cc2OCC(=O)O)cc1`?
**A.** Potency [10]: 23.7 µM (active); Potency [3]: inactive; Potency [6]: 33.5 µM (active); Potency [7]: inactive; Potency [8]: inactive; Potency [9]: inactive

**Q.** With `CC[C@H](c1ccc(O)cc1)[C@@H](CC)c1ccc(O)cc1` as the compound, how does the Potency [1] read?
**A.** The Potency was “inactive”.

**Q.** And the Potency [3]?
**A.** The Potency was “inactive”.

**Q.** What about the Potency [4] of the same compound?
**A.** Its Potency is 27.6 µM (active).

**Q.** And the Potency [6]?
**A.** The Potency was 13.3 µM (active).

**Q.** And the Potency [7]?
**A.** Its Potency is “inactive”.

**Q.** What about the Potency [9] of the same compound?
**A.** Its Potency is “inactive”.
